Screening data from PubChem BioAssay.
Hits are enriched below; roughly 5.2% of the tested compounds scored in any of these assays.
TSHR ag = TSH receptor (human) agonism; HEK293-CNG-TSHR cells (CNG channel as cAMP sensor), membrane potential dye, cAMP; Potency, µM (top dose mostly 57.1 µM), hits mostly activators; actives 0.48% (n = 73,000); AID 926; active = well fitted activation curve with a large enough effect in the main read-out, with a control signal flat, not every such curve was filed as active; inconclusive = small, poorly fitted or top-dose-only effect, or a change in a side signal; inactive = no such curve, though single readings can be large or run the other way; reference of the percent scale not stated here;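 note: the control signal comes from parental cells without the receptor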
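HEK 293 cells stably expressing TSHR and a cAMP-gated CNG channel; parental CNG-only cells as counterscreen. Cells preloaded 60 min with membrane potential dye plus 100 uM RO 20-1724, then compound 30 min; fluorescence read at 590 nm.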
HEK293 cAMP ctrl = raises cAMP in parental HEK293 cells, TSHR agonist counter-screen; AID 938; parental HEK293 CNG cAMP sensor, membrane potential fluorescence; actives 2.5% (n = 73,000); Potency, µM (highest dose often 57.1 µM), usual class: activators; note: nearly all actives have a fitted effect of over 55% in size
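Parental HEK 293 cells stably expressing a cAMP-gated CNG channel were loaded with membrane potential dye containing 100 uM RO 20-1724 for 60 min. Compound added for 30 min; depolarization read as fluorescence intensity at 590 nm.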
Luciferase inh = firefly luciferase inhibition; P08659; purified firefly luciferase, luminescence, 8 min; Potency, µM (top dose mostly 57.1 µM), actives largely listed as inhibitors; actives 2.2% (n = 72,000); AID 411; note: nearly all actives have a fitted effect of over 40% in size
Target sequence (P08659 whole entry, looked up): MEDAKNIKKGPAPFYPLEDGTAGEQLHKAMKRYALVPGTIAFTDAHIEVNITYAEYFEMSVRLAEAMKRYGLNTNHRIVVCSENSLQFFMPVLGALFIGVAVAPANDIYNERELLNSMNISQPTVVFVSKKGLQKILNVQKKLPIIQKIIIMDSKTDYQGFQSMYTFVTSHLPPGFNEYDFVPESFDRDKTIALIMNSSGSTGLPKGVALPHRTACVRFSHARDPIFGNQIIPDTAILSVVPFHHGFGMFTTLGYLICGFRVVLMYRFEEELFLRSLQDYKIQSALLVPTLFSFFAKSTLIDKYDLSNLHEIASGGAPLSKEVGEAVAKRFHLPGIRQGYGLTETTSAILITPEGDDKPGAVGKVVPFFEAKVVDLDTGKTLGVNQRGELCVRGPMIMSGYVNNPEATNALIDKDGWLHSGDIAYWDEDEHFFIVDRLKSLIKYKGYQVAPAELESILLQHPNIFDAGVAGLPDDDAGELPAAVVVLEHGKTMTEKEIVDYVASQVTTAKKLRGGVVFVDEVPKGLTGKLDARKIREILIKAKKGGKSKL
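Substrate buffer containing 10 uM ATP (pH 7.2 imidazole, Mg2+, KCl, detergent, BSA) is dispensed, compound pinned in, then luciferase/luciferin detector mix added. After 8 min at ambient temperature, light output is measured.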
PK Bst = pyruvate kinase (B. stearothermophilus) modulation; Potency, µM; actives 1.2% (n = 51,000); purified pyruvate kinase, luminescence ATP production; ribose 5-phosphate activator present at AC10; in the data active = potency below about 11 µM; inconclusive = mostly about 12 µM to 25 µM;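 the screen sought inhibitors and activators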
Numbers stand for hits; . = inactive; ? = inconclusive; / = no result shown; ! = repeats disagree; [ ] = remark or other dose. Unless noted, calls come from the whole dose curve; as a rule, active = well fitted curve in the direction sought with a large enough effect; inconclusive = small, poorly fitted or top-dose-only effect, or another doubt; inactive = no such curve, though single readings can be large; an effect the other way counts as inactive or inconclusive.

SMILES	TSHR ag	HEK293 cAMP ctrl	Luciferase inh	PK Bst
Oc1ccccc1-c1nnc(COc2ccc(Cl)cc2Cl)o1	.	.	13µM	/
Cc1cccc(C)c1Nc1nc2ccccc2o1	.	.	.	/
COc1ccc(O)c(C(=O)c2cc(C#N)c(=O)n(-c3c(C)n(C)n(-c4ccccc4)c3=O)c2)c1	.	.	.	.
COc1ccc(COC(=O)N/N=C2/C[C@@H](O)[C@@H](O)[C@@H]3[C@@H]4C(=O)N(c5cccc(Oc6ccccc6)c5)C(=O)[C@H]4CC[C@H]23)cc1	.[11.4 µM]	.[11.4 µM]	.[11.4 µM]	/
Cc1ccccc1-c1ccc(C=Nc2c(C)n(C)n(-c3ccccc3)c2=O)o1	/	.	16µM	.
c1ccc2nc(-c3nc4ccccc4o3)ccc2c1	.	.	1.3µM	1.5
N#Cc1nc(-c2ccc(F)cc2)oc1N1CCCC1	/	/	.	9.48
Cc1ccc(O)c(N=CC2=C(O)c3ccccc3C2=O)c1	.	.	25.1µM	/
CC1CC(C)CN(c2oc(-c3ccco3)nc2C#N)C1 (stereo unspecified)	?	16µM	.	.
COc1ccc(C(=O)N2CCC3(CCN(CC(C)C)CC3)CC2)cc1	.	.	.[11.4 µM]	/
CCC(=O)NCCCCNC(=O)CC	.	.	.	.
O=C(Nc1c2c(nn1-c1ccc(F)cc1)CS(=O)(=O)C2)C12CC3CC(CC(C3)C1)C2	?	16µM	.	.
O=C(Nc1ccc([N+](=O)[O-])cc1Cl)c1cc(Cl)ccc1O	?	0.5µM	?	/
CC1CCc2cc(F)ccc2N1C(=O)c1ccc2c(c1)OCO2 (stereo unspecified)	25.1µM	.	.	.
CCN(CC)S(=O)(=O)c1ccc(C(=O)OCCN2C(=O)CCC2=O)cc1	.	.	.	/
Cc1ccc(-c2nnc(-c3cccc(Br)c3)o2)cc1	/	/	.	/
CC#CCN(CC#CC)S(=O)(=O)c1ccc(-n2cnnn2)c(OC)c1	?	12.6µM	.	.
O=C(Nc1ccc(Cl)cc1C(=O)Nc1ccccn1)c1ccco1	/	.	.	/
O=C(c1cc(-c2ccc(Cl)cc2Cl)on1)N1CCOCC1	.	.	7.9µM	6.3
c1ccc(OCCSc2nnnn2-c2ccccc2)cc1	?	25µM	?	/
Cc1ccc(NC(=O)c2noc3c2CCCCC3)cc1	.	.	13µM	/
CCc1ccc(-c2nc(CN3CCCC(C(=O)NCCc4ccc(OC)c(OC)c4)C3)c(C)o2)cc1 (stereo unspecified)	.[11.4 µM]	.	.	.
CC(=O)c1ccc(Cl)c(Cl)c1Cl	.	.	/	/
Cc1ccnc(-n2c(CCN3C(=O)c4ccccc4C3=O)nc3ccccc3c2=O)c1	.	.	.	.
CC(=O)OC(C(=O)n1nc(C)cc1C)c1ccccc1 (stereo unspecified)	.	.	.	.
SMILES	TSHR ag	HEK293 cAMP ctrl	Luciferase inh	PK Bst
COc1ccc(C)cc1N	.	.	/	/
COc1ccc(C(=O)CSc2nnc(Cc3ccccc3)o2)cc1	/	.	.	.
Cc1ccccc1-c1nc(N2CCOCC2)c2ccccc2n1	?	?	.[2.29 µM]	/
Cc1ccc(C(=O)Nc2sc3c(c2C(=O)O)CCCCC3)o1	.	.	20µM	.
CC1CCc2c(sc3nc(SCC(=O)NCc4ccco4)nc(N)c23)C1 (stereo unspecified)	/	.	12.6µM	.
CCOc1ccc2[nH]c(C)cc(=O)c2c1	?	?	.	/
CCn1c(COc2ccccc2)nnc1SCC(=O)NC1CCCCC1	?	?	.	.
COC(=O)c1ccc(COC(=O)c2ccc(-n3cnnn3)cc2)o1	.	.	.	.
CC[C@H](NC(=O)c1c(C)c(-c2ccccc2)nc2ccccc12)c1ccccc1	?	15.8µM	.	/
CCOC(=O)CC(=O)CSc1ncc(C(=O)OCC)c(N)n1	.	.	.	.
Clc1ccc(OCc2nn3c(C4CCCCC4)nnc3s2)cc1	/	.	.	.
CCC(c1nnnn1Cc1ccc2c(c1)OCO2)N1CCN(c2ccccc2)CC1 (stereo unspecified)	?	15.8µM	.	.
COc1ccc(NCC(=O)Nc2ccc(Cl)cc2C)c(OC)c1	/	.	.	.
CCCc1ccc(-c2ccc(F)c(N)c2)nc1	.	.	2µM	/
COc1ccc(C(=O)Nc2cccc(C(=O)N3CCCC3)c2)cc1	.	.	.	.
COc1ccc(C2C3=C(N=C4SCC(=O)N42)c2ccccc2CC3)cc1OC (stereo unspecified)	.	.	.	.
N#CCCn1c(=O)c(-c2ccc(Cl)cc2)nc2cnc(Nc3ccccc3)nc21	.	.	.[11.4 µM]	/
CCOC(=O)c1ccc(Oc2nc(OC)nc(N(C)C)n2)cc1	?	?	.	/
CCc1ccc(S(=O)(=O)NCCc2cn3ccsc3n2)s1	.	.	.	/
CN(C)/C=N/c1cnc(C(=O)c2ccc(Cl)cc2)n1C	.	.	13µM	/
Cc1noc(C)c1C(=O)OCC(=O)c1cc(C)n(Cc2ccccc2Cl)c1C	?	25µM	.	/
COc1ccc(NC(=O)c2ccc3c(=O)n(Cc4ccco4)c(=S)[nH]c3c2)c(OC)c1	.	.	.	.
c1ccc(Nc2nc(-c3cccnc3)cs2)nc1	.	.	4µM	?
CN(C)Cc1ccccc1-c1ccc2ncnc(N(C)Cc3ccco3)c2c1	?	?	.[2.29 µM]	/
O=C(NCCN1C(=O)C2C3C=CC(C3)C2C1=O)Nc1cccnc1 (stereo unspecified)	.	.	.	/
SMILES	TSHR ag	HEK293 cAMP ctrl	Luciferase inh	PK Bst
CCN1CCN(Cc2ccc(NC(=O)Nc3ccccc3)cc2)CC1	.	.	13µM	/
Cc1cccc(/N=C/c2c(O)[nH]c3ccccc23)n1	.	.	4µM	/
CCN(CC)c1ccc(NC(=O)Nc2cccc(C(C)=O)c2)cc1	.	.	7.9µM	9
O=S(=O)(c1cccs1)N1CCN(c2ncccn2)CC1	.	.	.	.
Cc1cc(C(=O)CSc2nnc(N)s2)c(C)n1CCc1ccc(F)cc1	?	?	.	.
COc1ccc(Cn2c(C3CC3)nc3ccc(NC(=O)C4CC4)cc3c2=O)cc1	?	?	15.8µM	/
O=C(OCn1nnc2ccccc2c1=O)C1CCN(S(=O)(=O)c2cccs2)CC1	.	.	.	.
CN1CCc2c(sc3c2C(=O)NC(c2ccco2)N3)C1 (stereo unspecified)	.	.	.	.
COc1ccc2nc(NC(=O)c3cnccn3)sc2c1	.	.	13µM	.
CCOc1ccccc1NC(=O)c1cc(Cl)ccc1NC(=O)c1ccco1	?	25µM	.	.
CCOC(=O)C1=C(C)Nc2nc(C)nn2C1c1ccc(OC)c(OC)c1 (stereo unspecified)	?	1.6µM	.	/
Cc1cc(C(=O)Nc2ccccn2)no1	.	.	.	.
CN1CCc2c(sc3c2C(=O)NC(c2cccc(OC(=O)c4cccs4)c2)N3)C1 (stereo unspecified)	.	.	.	/
COc1ccc2nc(C)cc(SCC(=O)O)c2c1	.	.	.	.
O=C(CSc1nnc(COc2ccc(Cl)cc2)n1Cc1ccco1)c1ccccc1F	?	25µM	.	.
CN(C)C(=O)c1ccc(-c2nc(Nc3ccccc3)c3ccccc3n2)cc1	20µM	.	.[2.29 µM]	/
CC1(C)Cc2nc3sc4c(SCC(=O)NCc5ccco5)ncnc4c3cc2CO1	.	.	5µM	.
COc1ccc(C(=O)Oc2ccc(/C=N/O)cc2)cc1	.	.	12.6µM	/
